High-throughput results (PubChem)
Sampled rows, rich in hits. Any-hit rate of the full collection: about 3.3%.
Sm TGR inh: S. mansoni TGR enzyme inhibition; AID 485364; hit rate 3% among 360,000; purified TGR, DTNB reduction, TNB absorbance 405 nm; Potency, µM (top dose mostly 114 µM), inactives show at the top dose activity change, negative = inhibition, usual class: inhibitors; also: % is scaled to controls: 0 for no effect and ±100 for the full control effect; nearly all actives have a fitted effect of over 60% in size
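First, TGR (20 nM dispensed) and NADPH were mixed with compound. Second, a 15 min room-temperature incubation followed. Third, further NADPH and then DTNB were added to start the reaction. Finally, TNB absorbance was monitored kinetically.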
AmpC no deterg: blocks E. coli AmpC beta-lactamase in detergent-free assay; P00811; AmpC nitrocefin hydrolysis, absorbance 480 nm, 0.0001% Triton; Potency, µM (top dose mostly 57.1 µM), without a hit: top-dose activity change, negative = inhibition, hits mostly inhibitors; hit rate 0.52% among 330,000; AID 485341;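 also: plate controls were no compound for no effect and no enzyme for full effect; nearly all actives have a fitted effect of over 20% in size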
Target sequence (P00811 whole entry, looked up): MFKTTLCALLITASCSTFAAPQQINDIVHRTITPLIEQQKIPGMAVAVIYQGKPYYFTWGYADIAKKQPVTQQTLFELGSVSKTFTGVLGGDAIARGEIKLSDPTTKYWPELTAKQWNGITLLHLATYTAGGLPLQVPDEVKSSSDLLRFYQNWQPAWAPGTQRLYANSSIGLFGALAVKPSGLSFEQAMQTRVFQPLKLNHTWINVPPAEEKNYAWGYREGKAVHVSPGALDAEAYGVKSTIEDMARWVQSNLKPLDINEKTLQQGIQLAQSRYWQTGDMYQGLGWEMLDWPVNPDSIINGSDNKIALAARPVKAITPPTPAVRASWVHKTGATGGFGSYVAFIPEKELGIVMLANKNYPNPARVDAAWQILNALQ
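AmpC (5.3 nM in the dispensed reagent) in 20 mM phosphate pH 7.0 with 0.01% (detergent screen) or 0.0001% Triton X-100 was preincubated with compounds for 15 min at room temperature. Nitrocefin was then added from an 800 uM solution, and hydrolysis was followed at 480 nm.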
RE007 growth inh: less growth of the S. pombe RE007 Vpr strain; S. pombe RE007 Vpr strain, BacTiter-Glo ATP luminescence, 24 h; Potency, µM (series often up to 92.2 µM), without a hit: at the highest dose activity change, negative = less growth, hits mostly inhibitors; hit rate 0.21% among 360,000; AID 651644; active = well fitted falling curve with a large enough effect; inconclusive = small, poorly fitted or top-dose-only effect; inactive = no such curve, though single readings can be large or run the other way; also: % is scaled to controls: 0 for no effect and ±100 for the full control effect; nearly all actives have a fitted effect of over 50% in size
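Fission yeast strain RE007, carrying one chromosomally integrated HIV-1 vpr copy, was seeded at OD 0.01 in PMG+AL medium with 23 nL pinned compound. After 24 h at 30 °C and 99% humidity, viability was read by BacTiter-Glo luminescence.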
SARS PLP yeast: inhibitors of SARS-CoV papain-like protease in yeast | S. cerevisiae expressing SARS-CoV PLpro, growth rescue | Potency, µM (titrated, usually from 32.9 µM), inactives show at the highest dose activity, positive = growth rescue, actives largely listed as activators | hit rate 0.19% among 330,000; calls by dose curve; also: 0% is about no effect; nearly all actives have a fitted effect of over 55% in size
AmpC inh detg: inhibitors of E. coli AmpC beta-lactamase with detergent. P00811. AmpC hydrolysis of nitrocefin, absorbance 480 nm, 0.01% Triton. Potency, µM (highest dose often 114 µM), without a hit: at the top dose activity change, negative = inhibition, actives largely listed as inhibitors. hit rate 0.041% among 370,000. AID 485294;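 also: 0% = no-compound wells and -100% = no-enzyme wells; nearly all actives have a fitted effect of over 25% in size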
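AmpC (5.3 nM in the dispensed reagent) in 20 mM phosphate pH 7.0 with 0.01% (detergent screen) or 0.0001% Triton X-100 was preincubated with compounds for 15 min at room temperature. Nitrocefin was then added from an 800 uM solution, and hydrolysis was followed at 480 nm.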
TbPYK inhibitor: blocks Trypanosoma brucei pyruvate kinase; Potency, µM (series often up to 76.8 µM), for inactives: at the highest dose activity, negative = inhibition, hits mostly inhibitors; hit rate 0.12% among 410,000; TbPYK enzyme, Kinase-Glo Plus ATP luminescence, 45 min; Q57TT1; AID 624173; also: % is scaled to controls: 0 for no effect and ±100 for the full control effect; nearly all actives have a fitted effect of over 50% in size
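ADP (130 uM final) triggers the TbPYK reaction after compound addition; incubation is 45 min at room temperature. Kinase-Glo Plus is then added and luminescence imaged. Normalized data are fitted to concentration-effect curves.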
An asterisk follows results filed as active; [ ] = another dose, or the depositor's remark. Unless noted, calls follow the shape of the dose curve; as a rule, active = well fitted curve in the direction sought with a large enough effect; inconclusive = small, poorly fitted or top-dose-only effect, or another doubt; inactive = no such curve, though single readings can be large; an effect the other way counts as inactive or inconclusive. Potency is read from the fitted curve at half-maximal effect.

CC(C)C(NS(=O)(=O)c1ccc2c(c1)oc(=O)n2C)C(=O)NCCc1ccccc1 (stereo not drawn) was read as Sm TGR inh 2%, AmpC inh detg -14% and TbPYK inhibitor 1%.
Screening O=C(N/N=C\c1ccc([N+](=O)[O-])o1)c1cncc(Br)c1 returned Sm TGR inh 35µM*, AmpC no deterg 0%, RE007 growth inh -22%, SARS PLP yeast 0%, AmpC inh detg 1% and TbPYK inhibitor -7%.
`COc1ccc(Br)cc1CNc1ccc2[nH]c(=O)[nH]c2c1` gave Sm TGR inh inconclusive, AmpC no deterg -9%[2.29 µM], RE007 growth inh 5%, SARS PLP yeast -2%, AmpC inh detg -7% and TbPYK inhibitor -24%.
`Cc1ccc(C)c(N2CCN(C(=O)CCS(=O)(=O)c3cccc4nonc34)CC2)c1` gave Sm TGR inh 35µM*, AmpC no deterg 58%, RE007 growth inh -6%, SARS PLP yeast -7%, AmpC inh detg -8% and TbPYK inhibitor 5%.
Screening COc1cccc(C2C=C(c3ccc(OC)cc3OC)Nc3nnnn32)c1 (stereo not drawn) returned Sm TGR inh 25µM*, AmpC no deterg -17%, RE007 growth inh -14%, SARS PLP yeast -3%, AmpC inh detg -16% and TbPYK inhibitor -10%.
For Oc1ccc(C2C[C@H]3CC[C@@H]2C3)cc1O (stereo partly drawn) the results were Sm TGR inh 1µM*, AmpC no deterg -54%, RE007 growth inh 2%, SARS PLP yeast -3%, AmpC inh detg 0% and TbPYK inhibitor inconclusive.
For COc1ccc(CCNC(=O)CCc2c(C)nc3cc(-c4ccccc4OC)nn3c2C)c(OC)c1 the results were Sm TGR inh 7%, AmpC inh detg 1% and TbPYK inhibitor -8%.
Screening Cc1cc(C)c(S(=O)(=O)/N=C2\C=CC(=O)C(Cl)=C2)c(C)c1 returned Sm TGR inh 4µM*, AmpC no deterg 5µM*, RE007 growth inh 2%, SARS PLP yeast 4%, AmpC inh detg inconclusive and TbPYK inhibitor -29%.
For O=C(N/N=C/c1ccc([N+](=O)[O-])o1)c1ccccc1NS(=O)(=O)c1cccs1 the results were Sm TGR inh 28µM*, AmpC no deterg -36%, RE007 growth inh inconclusive, SARS PLP yeast -1%, AmpC inh detg 0% and TbPYK inhibitor -2%.
Cc1ccc(CNC(=O)CCCn2nc(C)n3c(cc4sccc43)c2=O)cc1 was read as Sm TGR inh -2%, AmpC inh detg 8% and TbPYK inhibitor 0%.
For O=C(NCCc1ccccc1)C(=O)Nc1nccs1 the results were Sm TGR inh -9%, AmpC no deterg -2%, RE007 growth inh 8%, SARS PLP yeast -9%, AmpC inh detg -11% and TbPYK inhibitor -12%.
`Cn1c(=O)c2c(-c3ccc(Br)cc3)n(CCc3ccccc3)cc2n(C)c1=O` gave Sm TGR inh -16%, AmpC inh detg -10% and TbPYK inhibitor 0%.
For CC(=O)Nc1ccc(NS(=O)(=O)c2ccc(CN3C(=O)c4cccnc4C3=O)cc2)cc1 the results were Sm TGR inh 0%, AmpC no deterg -10%, RE007 growth inh -20%, SARS PLP yeast 4%, AmpC inh detg -10% and TbPYK inhibitor -1%.
For Cc1ccc(CCNCc2c(C(=O)O)c(C)n(-c3ccccc3)c2C)cc1 the results were Sm TGR inh inconclusive, AmpC no deterg -2%, RE007 growth inh -4%, SARS PLP yeast -6%, AmpC inh detg 0% and TbPYK inhibitor 1%.
Screening O=c1c2ccccc2ncn1-c1ccc(Cl)cc1Cl returned Sm TGR inh 7%, AmpC no deterg -6%, RE007 growth inh -15%, SARS PLP yeast 0%, AmpC inh detg -1% and TbPYK inhibitor -5%.
`COc1ccc(Cn2nnnc2C(c2ccncc2)N2CCOCC2)cc1` (stereo not drawn) gave Sm TGR inh 25µM*, AmpC no deterg 0%, RE007 growth inh 4%, SARS PLP yeast 1%, AmpC inh detg -1% and TbPYK inhibitor -1%.
`C/C=C/C=C/C(=O)OC(C)C(=O)Nc1cc([N+](=O)[O-])ccc1OC` (stereo not drawn) gave Sm TGR inh 22µM*, AmpC no deterg -35%, RE007 growth inh 1%, SARS PLP yeast -4%, AmpC inh detg -2% and TbPYK inhibitor 0%.
Screening COC1=CC(=O)c2ccccc2C1=O returned AmpC no deterg -9%, RE007 growth inh 22µM*, SARS PLP yeast -19% and TbPYK inhibitor -6%.
O=C(CSc1c2c(nc3ccccc13)CCC2)Nc1ccc(F)cc1 was read as Sm TGR inh 0%, AmpC inh detg 1% and TbPYK inhibitor -5%.
`CNc1ccc(Br)cc(C(=O)/C=C/c2cccc(OC)c2)c1=O` gave Sm TGR inh 3.2µM*, AmpC no deterg -45%, RE007 growth inh -20%, SARS PLP yeast -10%, AmpC inh detg -1% and TbPYK inhibitor -18%.
Cc1ccc2nc(CCl)[n+]([O-])c(-c3ccccc3)c2c1 was read as Sm TGR inh 4.5µM*, AmpC no deterg -19%, RE007 growth inh 0%, SARS PLP yeast -3%, AmpC inh detg -2% and TbPYK inhibitor inconclusive.
For CC[N+]1(C)[C@@H]2CC[C@H]1CC(OC(=O)[C@H]1CCC(C(=O)OC3C[C@H]4CC[C@@H](C3)[N+]4(C)CC)(c3ccccc3)c3ccccc31)C2 (stereo partly drawn) the results were Sm TGR inh 50µM*, AmpC no deterg 21%, RE007 growth inh -16%[18.4 µM], AmpC inh detg inconclusive and TbPYK inhibitor -7%.
Screening COC(=O)C(CCSC)NC(=O)c1cc2c(n(-c3ccc(Cl)cc3)c1=O)CCCC2=O (stereo not drawn) returned Sm TGR inh 7%, AmpC inh detg 30% and TbPYK inhibitor 5%.
Screening CCN(C(=O)Cn1nnc2sc(-c3ccccc3)cc2c1=O)c1cccc(C)c1 returned Sm TGR inh -2%, AmpC inh detg 2% and TbPYK inhibitor -19%.
CCC1S/C(=N/C(=O)NC2CCCCC2)NC1=O (stereo not drawn) was read as Sm TGR inh 6%, AmpC no deterg -11%, RE007 growth inh 13%, SARS PLP yeast 2%, AmpC inh detg 5% and TbPYK inhibitor 7%.
Screening O=C(COC(=O)/C=C/c1cccs1)Nc1nc(-c2cccc(Br)c2)cs1 returned Sm TGR inh -24%, AmpC no deterg 6.3µM*, RE007 growth inh 6%, SARS PLP yeast 0%, AmpC inh detg -2% and TbPYK inhibitor 1%.
`Cc1cccc(N(C)C(=O)CCNS(=O)(=O)c2ccc3c(c2)CCN3C(=O)C2CC2)c1` gave Sm TGR inh inconclusive, AmpC inh detg 2% and TbPYK inhibitor -1%.
CCc1ccc(CN(C)Cc2nc(Cc3ccc(OC)c(OC)c3)no2)nc1 was read as Sm TGR inh 32µM*, AmpC no deterg 80%, RE007 growth inh -14%, SARS PLP yeast -1%, AmpC inh detg -3% and TbPYK inhibitor -5%.
Screening N#Cc1ccc(C(=O)OCCCc2cc3ccccc3c(=O)o2)cc1 returned Sm TGR inh 50µM*, AmpC no deterg -12%, RE007 growth inh 2%, SARS PLP yeast 10%, AmpC inh detg 3% and TbPYK inhibitor 0%.
